Data published in PubChem BioAssay AID1159580 (chemical genetic matrix, 2015).
Out of some 5,500 compounds screened, about 2,000 (36%) were called active. About 18% were inconclusive and are not listed. No stated cut-off is given here; in the data, active means normalized growth mostly below about 0.91 (no sharp cut-off); inconclusive means no clear call, values can overlap the other calls; inactive means mostly above about 0.92. The list shows a part of the results.

Experiment: chemical genetic growth profiling, strain panel (AID 1159580);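 further: tested at 20 µM; growth read once vehicle control cultures reached saturation at 30 °C; 1 = growth at the plate median or of vehicle wells; lower values mean less growth of the strain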
Details: growth OD

Measured: normalized growth

C=CCc1ccc2c(c1)OCO2
inactive: S. cerevisiae deletion strains, locus YJR043C, strain POL32, active compounds read low 1.02 | S. cerevisiae deletion strains, locus YJR066W, strain TOR1, active compounds read low 0.928 | S. cerevisiae deletion strains, locus YJR075W, strain HOC1, active compounds read low 1.03 | S. cerevisiae deletion strains, locus YKL009W, strain mrt4, active compounds read low 0.979 | S. cerevisiae deletion strains, locus YKL068W, active compounds read low 0.987 | S. cerevisiae deletion strains, locus YKL085W, strain MDH1 (second series), active compounds read low 1.01 | S. cerevisiae deletion strains, locus YKL085W, strain MDH1, active compounds read low 1.01 | S. cerevisiae deletion strains, locus YKL160W, strain elf1, active compounds read low 0.994 | S. cerevisiae deletion strains, locus YKL190W, strain CNB1, active compounds read low 1.01 | S. cerevisiae deletion strains, locus YKR001C, strain vps1, active compounds read low 0.965 | S. cerevisiae deletion strains, locus YKR026C, strain gcn3, active compounds read low 1.03 | S. cerevisiae deletion strains, locus YKR091W, strain srl3, active compounds read low 1.02 | S. cerevisiae deletion strains, locus YLL001W, strain dnm1, active compounds read low 1.05 | S. cerevisiae deletion strains, locus YLL026W, active compounds read low 1.01 | S. cerevisiae deletion strains, locus YLL041C, strain sdh2, active compounds read low 1.02 | S. cerevisiae deletion strains, locus YLR027C, strain aat2, active compounds read low 1 | S. cerevisiae deletion strains, locus YLR039C, strain RIC1, active compounds read low 0.891 | S. cerevisiae deletion strains, locus YLR058C, strain SHM2, active compounds read low 1.01 | S. cerevisiae deletion strains, locus YLR102C, strain apc9, active compounds read low 0.993 | S. cerevisiae deletion strains, locus YLR113W, strain HOG1, active compounds read low 1.03 | S. cerevisiae deletion strains, locus YLR221C, strain rsa3, active compounds read low 1.06 | S. cerevisiae deletion strains, locus YLR258W, strain gsy2, active compounds read low 1.02 | S. cerevisiae deletion strains, locus YLR262C, strain YPT6 (second series), active compounds read low 1.03 | S. cerevisiae deletion strains, locus YLR262C, strain YPT6, active compounds read low 0.909 | S. cerevisiae deletion strains, locus YLR268W, strain sec22, active compounds read low 0.987 | S. cerevisiae deletion strains, locus YLR320W, strain mms22, active compounds read low 1.04 | S. cerevisiae deletion strains, locus YLR330W, strain CHS5, active compounds read low 1 | S. cerevisiae deletion strains, locus YLR342W, strain FKS1 (second series), active compounds read low 1.01 | S. cerevisiae deletion strains, locus YLR342W, strain FKS1, active compounds read low 1.02 | S. cerevisiae deletion strains, locus YLR357W, strain rsc2, active compounds read low 1.13 | S. cerevisiae deletion strains, locus YLR370C, strain arc18, active compounds read low 1.04 | S. cerevisiae deletion strains, locus YLR371W, strain rom2, active compounds read low 0.984 | S. cerevisiae deletion strains, locus YLR384C, strain iki3, active compounds read low 1.03 | S. cerevisiae deletion strains, locus YLR418C, strain cdc73, active compounds read low 1.01 | S. cerevisiae deletion strains, locus YML016C, strain PPZ1, active compounds read low 1.01 | S. cerevisiae deletion strains, locus YML032C, strain rad52, active compounds read low 0.996 | S. cerevisiae deletion strains, locus YML120C, strain ndi1, active compounds read low 1.05 | S. cerevisiae deletion strains, locus YML124C, strain tub3, active compounds read low 0.995 | S. cerevisiae deletion strains, locus YMR058W, strain fet3, active compounds read low 1.04 | S. cerevisiae deletion strains, locus YMR078C, strain ctf18, active compounds read low 0.985 | S. cerevisiae deletion strains, locus YMR125W, strain sto1, active compounds read low 1.08 | S. cerevisiae deletion strains, locus YMR129W, active compounds read low 1.03 | S. cerevisiae deletion strains, locus YMR205C, strain PFK2, active compounds read low 1 | S. cerevisiae deletion strains, locus YMR223W, strain ubp8, active compounds read low 1 | S. cerevisiae deletion strains, locus YMR231W, strain pep5, active compounds read low 1.02 | S. cerevisiae deletion strains, locus YMR263W, strain SAP30, active compounds read low 1 | S. cerevisiae deletion strains, locus YMR307W, strain GAS1, active compounds read low 0.995 | S. cerevisiae deletion strains, locus YNL067W, strain RPL9B, active compounds read low 0.998 | S. cerevisiae deletion strains, locus YNL071W, strain lat1, active compounds read low 1.03 | S. cerevisiae deletion strains, locus YNL183C, strain NPR1, active compounds read low 0.97 | S. cerevisiae deletion strains, locus YNL209W, strain ssb2, active compounds read low 1.02 | S. cerevisiae deletion strains, locus YNL233W, strain BNI4, active compounds read low 1 | S. cerevisiae deletion strains, locus YNL248C, strain rpa49, active compounds read low 1.04 | S. cerevisiae deletion strains, locus YNL250W, strain rad50, active compounds read low 1.01 | S. cerevisiae deletion strains, locus YNL271C, strain bni1, active compounds read low 0.978 | S. cerevisiae deletion strains, locus YNL298W, strain CLA4, active compounds read low 0.995 | S. cerevisiae deletion strains, locus YNL307C, strain MCK1, active compounds read low 0.989 | S. cerevisiae deletion strains, locus YNL322C, strain KRE1 (second series), active compounds read low 1.02 | S. cerevisiae deletion strains, locus YNR049C, strain mso1, active compounds read low 1.02 | S. cerevisiae deletion strains, locus YNR052C, strain pop2, active compounds read low 0.997 | S. cerevisiae deletion strains, locus YOL012C, strain htz1 0.985 | S. cerevisiae deletion strains, locus YOL147C, strain pex11, active compounds read low 0.987 | S. cerevisiae deletion strains, locus YOR001W, strain rrp6, active compounds read low 1 | S. cerevisiae deletion strains, locus YOR061W, strain CKA2, active compounds read low 1.01 | S. cerevisiae deletion strains, locus YOR069W, strain VPS5, active compounds read low 1.01 | S. cerevisiae deletion strains, locus YOR070C, strain gyp1, active compounds read low 1.01 | S. cerevisiae deletion strains, locus YOR080W, strain dia2, active compounds read low 1.03 | S. cerevisiae deletion strains, locus YOR083W, strain WHI5, active compounds read low 1 | S. cerevisiae deletion strains, locus YOR106W, strain vam3, active compounds read low 1.04 | S. cerevisiae deletion strains, locus YOR136W, strain idh2, active compounds read low 0.987 | S. cerevisiae deletion strains, locus YOR144C, strain elg1, active compounds read low 0.988 | S. cerevisiae deletion strains, locus YOR184W, strain ser1, active compounds read low 0.99 | S. cerevisiae deletion strains, locus YOR231W, strain MKK1, active compounds read low 0.99 | S. cerevisiae deletion strains, locus YOR265W, strain rbl2, active compounds read low 1.01 | S. cerevisiae deletion strains, locus YOR270C, strain vph1, active compounds read low 1.07 | S. cerevisiae deletion strains, locus YOR290C, strain snf2, active compounds read low 1.07 | S. cerevisiae deletion strains, locus YOR316C, strain cot1, active compounds read low 0.99 | S. cerevisiae deletion strains, locus YPL051W, strain arl3, active compounds read low 1 | S. cerevisiae deletion strains, locus YPL078C, strain atp4, active compounds read low 1.01 | S. cerevisiae deletion strains, locus YPL106C, strain sse1, active compounds read low 1.03 | S. cerevisiae deletion strains, locus YPL240C, strain hsp82, active compounds read low 1.02 | S. cerevisiae deletion strains, locus YPL256C, strain CLN2, active compounds read low 0.966 | S. cerevisiae deletion strains, locus YPR119W, strain clb2, active compounds read low 0.982 | S. cerevisiae deletion strains, locus YPR141C, strain kar3, active compounds read low 0.976 | S. cerevisiae deletion strains, locus YPR163C, strain tif3, active compounds read low 0.989 | S. cerevisiae deletion strains, locus YPR167C, strain met16, active compounds read low 0.991 | S. cerevisiae deletion strains, strain wtn01, active compounds read low 1.01 | S. cerevisiae strains, strain wild type, active compounds read low 1.01
